# Compounds with a hit are over-represented: about 2.4% of the library has one in this group of screens.
# M1 ag parental: counter-screen for M1 agonists: effect in parental CHO-K1 cells | Fluo-8 calcium fluorescence; scaled to maximal ATP response, vehicle zero | activation, % at 3 µM | AID 602248, 2012 | 0.48% of 360,000 active; in the data active = activation above about 15%;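 note: untransfected CHO-K1 host cells lacking M1 receptor as counterscreen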
# M1 PAM: human M1 muscarinic receptor positive allosteric modulators, primary screen, CHO-K1 cells, Fluo-8 calcium fluorescence, 1536-well | 0.088% of 360,000 active | CHO-K1 hM1, ACh EC20; 0% = ACh EC20, 100% = maximal ACh | Muscarinic acetylcholine receptor M1 (Homo sapiens), P11229 | activation, % at 3 µM; in the data active = activation above about 19%, passing the limit was not always enough
# Target sequence (P11229 whole entry, looked up): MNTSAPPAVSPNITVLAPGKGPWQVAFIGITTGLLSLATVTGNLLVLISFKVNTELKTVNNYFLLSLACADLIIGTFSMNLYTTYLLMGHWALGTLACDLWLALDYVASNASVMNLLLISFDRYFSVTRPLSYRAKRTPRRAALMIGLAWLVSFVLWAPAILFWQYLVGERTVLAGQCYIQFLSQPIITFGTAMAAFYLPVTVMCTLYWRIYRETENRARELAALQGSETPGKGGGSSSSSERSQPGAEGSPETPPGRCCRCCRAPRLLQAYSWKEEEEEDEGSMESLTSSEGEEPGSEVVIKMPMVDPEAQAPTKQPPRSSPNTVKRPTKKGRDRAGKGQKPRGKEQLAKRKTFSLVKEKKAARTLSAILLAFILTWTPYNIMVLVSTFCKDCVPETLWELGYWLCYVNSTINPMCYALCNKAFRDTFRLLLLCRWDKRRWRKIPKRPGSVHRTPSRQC
# M1 ag: human M1 muscarinic receptor agonists, primary screen, Fluo-8 calcium fluorescence, CHO-K1 cells, HTS. Muscarinic acetylcholine receptor M1 (Homo sapiens), P11229. CHO-K1 hM1, agonist mode; 0% DMSO, 100% acetylcholine EC100. activation, % at 3 µM. 0.33% of 360,000 active;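 active = activation above the run's mean compound activation plus 3 SD, cut at about 16% in these data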;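 note: peak over basal fluorescence ratio within a 140 s kinetic read after compound addition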
# CHO-K1 Ca PAM: nonselective calcium activators in parental CHO-K1 cells, primary screen, counter-screen for M1 PAM project, cell-based, Fluo-8 calcium fluorescence, full deck, 1536-well; ATP EC20; 0% at ATP EC20, 100% at ATP max; activation, % at 3 µM; 0.02% of 360,000 active;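 active = activation above the run cutoff, the mean activation of all test compounds plus 3 SD, cut at about 40% in these data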;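 note: peak over basal fluorescence ratio in a 140 s read after ATP addition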
# CHRM1 antagonist: human M1 muscarinic receptor antagonists, primary screen, CHO-K1 cells, Fluo-8 calcium fluorescence, 1536-well; Muscarinic acetylcholine receptor M1 (Homo sapiens), P11229; AID 588852, 2011; inhibition, % at 3 µM; CHO-K1 hM1, ACh EC80 antagonist; 1.3% of 360,000 active;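 active = percent inhibition above its own plate's cutoff, namely the mean of that plate's compound wells plus 3 SD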;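 note: peak over basal fluorescence ratio during 140 s after agonist addition; 0% = ACh EC80 plus DMSO and 100% = DMSO alone without agonist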
# CHO-K1 Ca antag: M1 antagonist counterscreen hit in parental CHO-K1 cells | ATP-induced calcium, Fluo-8 fluorescence | inhibition, % at 3 µM | 0.6% of 360,000 active | AID 602250;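 active = inhibition above a per-plate cutoff, the plate's mean sample inhibition plus 3 SD, cut at about 24% in these data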;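 note: 0% = DMSO plus EC80 ATP and 100% = DMSO alone without ATP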
# The depositor's hits bear a star.
SMILES,M1 ag parental,M1 PAM,M1 ag,CHO-K1 Ca PAM,CHRM1 antagonist,CHO-K1 Ca antag
COc1ccc2nc(C)cc(NCc3ccc(F)cc3)c2c1,4,-10,2,16,29*,4
Cc1c(CC(=O)N[C@@H](C)C(=O)O)c(=O)oc2c(C)c3occ(-c4ccccc4)c3cc12,0,31*,-1,15,-26,-9
CCN1CCCC1CNCc1cccc(OC)c1OCc1ccccc1 (stereo not drawn),0,-19,-7,21,24,-11
O=C1C2C3C=CC(C3)C2C(=O)N1c1ccc(N2CCN(c3ccccn3)CC2)c([N+](=O)[O-])c1 (stereo not drawn),14,-17,1,-13,39*,20
O=C(CCCn1c(SCc2ccccc2F)nc2ccccc2c1=O)NCC1CCCO1 (stereo not drawn),17*,6,-7,22,-1,-9
CC1(C)N=C(N)N=C(N)N1c1ccc(CCCCc2ccccc2)cc1,1,-30,-8,14,57*,-9
COC(=O)c1ccc(C2C(C(C)=O)=C(C)Nc3ncnn32)cc1 (stereo not drawn),1,-32,-11,11,102*,-13
Cc1c(NC(=O)c2nn3c(C(F)(F)F)cc(-c4ccccc4)nc3c2Cl)c(=O)n(-c2ccccc2)n1C,2,-14,-6,-12,21,16
Cc1ccc(S(=O)(=O)N2CCN(CC(=O)Nc3ccnn3C3CCCC3)CC2)cc1,0,-3,-3,-2,11,0
Cn1c(=O)[nH]c(=O)c2c1nc(N1CCc3ccccc3C1)n2CCSc1nc2ccccc2s1,0,16,-2,24,-16,-14
COc1ccc(NC(=O)N(C)C[C@H]2Oc3ccc(NS(=O)(=O)c4ccccc4)cc3C(=O)N([C@H](C)CO)C[C@@H]2C)cc1,0,6,-1,0,-12,-6
COC(C[C@H]1O[C@H]1[C@@H](O)COCc1ccccc1)OC,0,-13,-6,3,39*,2
Cc1ccc(/C=N/NC(=O)c2ccc3ccccc3c2)s1,0,2,-3,-16,-11,25*
Cc1c(OCC(=O)NCc2cccnc2)ccc2c3c(c(=O)oc12)CCCC3,1,-4,-2,5,3,-13
CC1(Cc2ccc(C(F)(F)F)o2)C(=O)Nc2cc(-c3ccc(F)cc3F)ccc21 (stereo not drawn),0,-8,-1,-7,13,-1
Cc1ccc2c(c1)C(=O)C(=O)N2Cc1ccc(Br)cc1,0,9,21*,-8,0,1
CCCCN(C)C(=O)c1nc2ccccn2c1CN1CCC[C@H]1CO,1,7,-5,-2,-10,-4
N#Cc1ccc(NC(=O)Nc2ccc(Oc3ccc(NC(=O)Nc4ccc(C#N)cc4)cc3)cc2)cc1,14,1,1,-2,4,-3
O=S(=O)(c1ccc2c(c1)C(O)c1ccccc1CC2)C(F)(F)F (stereo not drawn),4,-26,-7,-21,30*,9
CCn1cc(Cl)c(C(=O)Nc2c(C)nn(Cc3c(F)c(F)c(F)c(F)c3F)c2C)n1,3,4,0,-9,-2,0
Cc1ccc(/C=N/NC(=O)c2nnn(-c3nonc3N)c2C(C)C)o1,2,-7,5,-26,24,28*
NC1=NC[C@@H](CC2CCCCC2)N1CCc1cc(C(F)(F)F)cc(C(F)(F)F)c1,0,-17,1,7,35*,-5
CC(C)CN1C(=O)c2ccc(C(=O)Nc3ccncc3)cc2C1=O,18*,-7,1,0,9,-16
Cn1nc(C(C)(C)C)cc1C(=O)NCc1ccc(N2CCCC2=O)cc1,11,-13,3,-8,24,29*

# Screening results from PubChem.
